Results on 40 compounds are retold here after PubChem BioAssay (NCI).

Structures are written as SMILES. “And” between values parts separate entries of the source, which are not always exact repeats. Equal entries are not always repeated. The panel holds about 83,000 compounds, 20% with a hit somewhere; the sample as a whole holds those more often.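 Method: cells in 96-well plates; compound added at one concentration; 48 h incubation; percent growth measured; values under 10 scored active.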 A number with no mark means an inactive call.

This test relates to KM12 colon. Put plainly: NCI-60 one-dose screen, 48 h (100 = growth as untreated, 0 = no growth, -100 = all killed). To be noted: 10 µM unless noted. As to the method: Growth inhibition of the KM12 human tumor cell line is measured as a screen for anti-cancer activity. Cells are grown in 96 well plates and exposed to the test compound for 48 hours. Compounds are tested at a single concentration, which is 10^-5 M for most compounds. The reported endpoint is percent growth (GI% or GIPRCNT), where numbers from 0 - 100% represent growth inhibition, and numbers from -100% - 0 represent cell death. For example, a value of 40 represents 60% growth inhibition. A value of 0 means no net growth occurred over the course of the experiment. A value of -40 indicates 40% of cells at the beginning of the experiment died by the end of the experiment. A value of -100 means all cells are dead at the end of the experiment.
NCI-60 Human Tumor Cell Lines Screen was performed using the standard one-dose NCI protocol, which is described in more detail at https://dtp.cancer.gov/discovery_development/nci-60/default.htm.
Compounds with GIPRCNT values below 10 were considered active. Activity score was based on GIPRCNT using the following formula: […]
Score is 0 for GIPRCNT values of 100 or above, 50 for GIPRCNT values of 0, and 100 for GIPRCNT values of -100.
On to `O=C(/C=C/c1ccccc1)c1ccccc1`, for which the growth is 33.3%.

For the compound `CCCCOc1ccc(Nc2cc(Cl)ccc2C(=O)O)cn1`, the growth is 118% and 103%.

For the compound `COc1ccc(C(=O)CC(c2ccccc2)C(C#N)c2ccccc2)cc1` (stereo not given), the growth is 79.9%.

`Cc1cc(-c2cc(C)c(O)c(C)c2)cc(C)c1O`: the growth was 72.6%.

For the compound `Cc1cc(-c2ccc(N=Nc3ccc4c(S(=O)(=O)O)cc(S(=O)(=O)O)c(N)c4c3O)c(C)c2)ccc1N=Nc1ccc2c(S(=O)(=O)O)cc(S(=O)(=O)O)c(N)c2c1O`, the growth is 94.7%.

Consider `Cl`, for which the growth is 112%.

In the case of `COc1ccc2cc1Oc1ccc(cc1)C[C@H]1c3cc(c(OC)cc3CCN1C)Oc1c(OC)c(OC)cc3c1[C@H](C2)N(C)CC3`, the growth is 15.6%.

For `CC(C)NCC(O)c1ccc(O)c(O)c1` (stereo not given), the growth was 106% and 105%.

For the compound `COc1ccc(Nc2ccc3ccccc3c2)cc1`, the growth is 46.7%.

For `CCCCCCCCCCCCCCCc1ccc(N)c(OC2OC(CO)C(O)C(O)C2O)c1` (stereo not given), the growth was 100%.

As to `COc1ccc(N/C=C/C2=[N+](C)c3ccccc3C2(C)C)c(OC)c1`, the growth was 103%.

Take `OCC1OC(O)C(O)C(O)C1O` (stereo not given): the growth is 128%.

As to `Brc1ccc(SSc2ccc(Br)cc2)cc1`, the growth was 57.4%.

Take `COc1cc(C(O)C2C(=O)OCC2C2(c3ccc4c(c3)OCO4)SCCCS2)cc(OC)c1OC` (stereo not given): the growth is 96.2%.

With `Fc1ccc([I+]c2ccc(F)cc2)cc1`, the growth is 54.5%.

`O=C1OC(C(O)C(O)CO)C(O)=C1O` (stereo not given): the growth was 109% and 103%.

For the compound `Cc1cc2ccccc2cn1`, the growth is 106% and 108%.

Turning to `CC(=O)OCC1OC(OC(C)=O)C(OC(C)=O)C(OC(C)=O)C1OC(C)=O` (stereo not given), the growth was 109% and 100%.

`NC1CCC(C(=O)O)CC1` (stereo not given): the growth was 107% and 108%.

Regarding `CCOC(=O)c1c(C)cc(=O)oc1C`, the growth was 110%.

Consider `Nc1nc(N)c2[nH]cnc2n1`, for which the growth is 107%.

As for `Cn1cnc([N+](=O)[O-])c1Sc1ncn[nH]1`, the growth was 107%.

Take `CC(C)NC(=O)N/C=C(\C#N)C(N)=O`: the growth was 92.7%.

`CCCCOC(=O)/C=C\C(=O)NC(N)=O`: the growth is 106%.

With `CC(C)(O)C(=O)O`, the growth was 107%.

Take `Nc1cc(N)c(N)cc1N`: the growth is 80.1%.

As for `N#CC(C#N)N=Nc1cc(Cl)ccc1Cl`, the growth is 103%.

Consider `OCCN1CCCCCCC1`, for which the growth is 110%.

As for `Nc1ccc2c(O)cc(S(=O)(=O)O)cc2c1`, the growth was 120% and 103%.

Take `C/C(=C\c1ccccc1)c1ccccn1`: the growth was 95.5%.

Turning to `Nc1ncnc2c1ncn2C1OC(COP(=O)(O)O)C(O)C1O` (stereo not given), the growth is 111%.

Consider `CC1=C/C(O)CC(=O)Cc2nc(co2)C(=O)N2CCC=C2C(=O)OC(C(C)C)C(C)/C=C\C(=O)NC/C=C\1` (stereo not given), for which the growth is 95.1%.

Turning to `CN(C)c1ccc(/C=C\C(=O)c2ccccc2)cc1`, the growth is 51.5% and 50.1% and 57.5%.

With `CC(=O)OC(C)C(=O)NCC(C)O` (stereo not given), the growth was 102%.

As to `O=C(O)/C=C\C(=O)Nc1cccc2ccccc12`, the growth is 89.8% and 106%.

On to `O=C1CSC2=NCCN12`, for which the growth was 89.8% and 123%.

For the compound `C#CCOC(=O)Nc1ccccc1`, the growth was 110%.

As to `c1ccc(-c2nc3ccccc3s2)cc1`, the growth is 95.4%.

Regarding `CC(=O)NCC(=O)c1ccc([N+](=O)[O-])cc1`, the growth was 103%.

Take `CC(C)C(C)(C)c1ccc(O)cc1`: the growth was 107%.
